From PubChem BioAssay
Values joined by “and” are separate entries in the source; they are usually repeats but may differ in a detail not shown here. Identical values can stand only once.

How the values were obtained:
[1] = test system: Botulinum neurotoxin type F light chain protease (Clostridium botulinum); assay: Clostridium botulinum type F light chain protease inhibitors, microsphere substrate cleavage, validation (AID 588459); conditions: multiplex microsphere protease substrate cleavage assay, flow cytometry; at 10 µM; active compounds read high
[2] = molecular target: Botulinum neurotoxin type A (Clostridium botulinum) (UniProt P0DPI0); assay: BoNT/A light chain protease inhibitors, biochemical, multiplex microsphere flow cytometry, validation set (AID 588460); conditions: at 10 µM, active compounds read high
[3] = molecular target: Lethal factor (Bacillus anthracis) (UniProt P15917); assay: Bacillus anthracis lethal factor inhibition, microsphere flow cytometry protease assay, validation at 10 µM (AID 588461); conditions: multiplex microsphere protease cleavage assay, active compounds read high

Measured: inhibition

Botulinum neurotoxin type A (Clostridium botulinum), sequence (P0DPI0 whole entry, looked up): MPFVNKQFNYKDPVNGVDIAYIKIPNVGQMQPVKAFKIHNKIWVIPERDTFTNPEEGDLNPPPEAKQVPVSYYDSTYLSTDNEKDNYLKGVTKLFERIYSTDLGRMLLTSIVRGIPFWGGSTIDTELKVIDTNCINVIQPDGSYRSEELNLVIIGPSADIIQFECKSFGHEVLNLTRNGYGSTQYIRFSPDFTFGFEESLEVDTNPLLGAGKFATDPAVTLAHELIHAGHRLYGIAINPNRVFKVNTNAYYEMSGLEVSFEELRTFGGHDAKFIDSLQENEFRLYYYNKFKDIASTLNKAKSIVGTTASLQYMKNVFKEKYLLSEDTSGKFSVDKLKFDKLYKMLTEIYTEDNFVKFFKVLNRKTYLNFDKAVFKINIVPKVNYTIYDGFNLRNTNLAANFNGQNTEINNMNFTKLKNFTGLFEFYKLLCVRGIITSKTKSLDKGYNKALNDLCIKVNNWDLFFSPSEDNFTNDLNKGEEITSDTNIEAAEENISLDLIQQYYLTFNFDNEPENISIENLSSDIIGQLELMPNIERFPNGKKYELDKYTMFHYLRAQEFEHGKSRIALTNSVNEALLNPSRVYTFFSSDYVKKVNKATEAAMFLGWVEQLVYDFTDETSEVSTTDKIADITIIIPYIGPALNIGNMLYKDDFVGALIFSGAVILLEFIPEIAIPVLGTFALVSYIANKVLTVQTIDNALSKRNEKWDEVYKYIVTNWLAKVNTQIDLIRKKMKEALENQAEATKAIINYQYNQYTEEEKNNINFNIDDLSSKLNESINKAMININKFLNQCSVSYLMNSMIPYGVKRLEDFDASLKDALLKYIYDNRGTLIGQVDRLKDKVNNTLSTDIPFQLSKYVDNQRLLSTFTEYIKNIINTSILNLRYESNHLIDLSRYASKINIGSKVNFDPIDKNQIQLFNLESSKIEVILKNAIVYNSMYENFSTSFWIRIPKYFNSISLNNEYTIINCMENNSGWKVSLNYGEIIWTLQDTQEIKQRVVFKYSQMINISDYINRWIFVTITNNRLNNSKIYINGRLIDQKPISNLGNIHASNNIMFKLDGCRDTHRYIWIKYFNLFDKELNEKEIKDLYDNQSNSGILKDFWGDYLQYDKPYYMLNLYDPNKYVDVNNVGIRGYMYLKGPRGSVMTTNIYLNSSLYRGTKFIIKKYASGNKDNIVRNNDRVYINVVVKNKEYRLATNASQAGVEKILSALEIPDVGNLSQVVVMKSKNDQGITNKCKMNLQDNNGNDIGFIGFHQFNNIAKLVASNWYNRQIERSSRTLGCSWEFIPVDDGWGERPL
Lethal factor (Bacillus anthracis), sequence (P15917 whole entry, looked up): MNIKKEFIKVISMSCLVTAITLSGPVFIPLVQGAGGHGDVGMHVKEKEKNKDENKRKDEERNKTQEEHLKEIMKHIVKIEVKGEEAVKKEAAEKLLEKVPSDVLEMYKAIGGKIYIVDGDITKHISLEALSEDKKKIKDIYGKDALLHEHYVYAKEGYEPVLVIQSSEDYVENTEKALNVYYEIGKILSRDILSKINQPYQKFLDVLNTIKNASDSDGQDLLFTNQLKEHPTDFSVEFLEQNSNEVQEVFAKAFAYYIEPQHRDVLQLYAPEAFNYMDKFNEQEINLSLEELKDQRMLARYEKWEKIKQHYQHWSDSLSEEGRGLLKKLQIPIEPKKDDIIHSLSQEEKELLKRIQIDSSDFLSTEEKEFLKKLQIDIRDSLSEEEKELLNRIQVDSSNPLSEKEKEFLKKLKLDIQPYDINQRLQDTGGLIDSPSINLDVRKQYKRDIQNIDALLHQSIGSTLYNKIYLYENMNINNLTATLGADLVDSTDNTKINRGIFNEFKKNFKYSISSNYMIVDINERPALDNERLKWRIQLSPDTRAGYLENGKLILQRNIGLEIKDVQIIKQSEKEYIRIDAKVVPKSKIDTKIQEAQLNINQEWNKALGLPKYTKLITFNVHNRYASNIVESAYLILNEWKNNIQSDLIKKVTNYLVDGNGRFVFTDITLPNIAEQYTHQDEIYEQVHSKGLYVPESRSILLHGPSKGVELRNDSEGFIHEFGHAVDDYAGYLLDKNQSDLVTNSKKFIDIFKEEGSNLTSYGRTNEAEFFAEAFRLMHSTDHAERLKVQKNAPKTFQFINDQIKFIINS

CN(C)C(=O)CCCCCCCCC(=O)N(C)C
inactive: [1] -2.7% | [2] -0.9% | [3] -5.5%

COc1ccc2c(C=O)cn(C)c2c1
inactive: [1] 1.9% | [2] -0.9% | [3] 2.1%

COc1cc(C2Nc3ccccc3C(=O)N2c2ccccc2)ccc1O (stereo unspecified)
inactive: [1] 0.9% | [2] 0% | [3] -4.4%

CC(C)c1cc(=O)oc2c3c4c(cc12)CCCN4CCC3
inactive: [1] 4.4% | [2] 2% | [3] -13.8%

NC(=O)C1CCCNC1 (stereo unspecified)
inactive: [1] 1.6% | [2] -0.4% | [3] 5.4%

COc1ccc2nc(Nc3nc(CSc4ccc(C)cc4)cc(=O)[nH]3)nc(C)c2c1
inactive: [1] 0.6% | [2] -0.3% | [3] 2%

Cc1ccc(S(=O)(=O)NC(C(=O)Oc2cc3oc(=O)cc(C)c3cc2Cl)C(C)C)cc1 (stereo unspecified)
inactive: [1] 0.5% | [2] 0.5% | [3] -3.2%

CS(=O)(=O)NCc1ccc(C(=O)NCc2ccccc2)cc1
inactive: [1] 2.9% | [2] 0.5% | [3] -4.2%

CCN(Cc1cnn(C)c1)Cc1nc(C(c2ccccc2)c2ccccc2)no1
inactive: [1] 0.3% | [2] -2.2% | [3] -3.7%

COC(=O)c1sccc1NC(=O)Nc1ccccc1F
inactive: [1] -1.2% | [2] -1.3% | [3] 1.2%

COc1ccc(-c2onc(C)c2-c2ccc(C(=O)OC(C)C)o2)c(O)c1
inactive: [1] 1.1% | [2] 0.9% | [3] 0.9%

O=C(CC(C(=O)O)c1c[nH]c2ccccc12)c1ccccc1 (stereo unspecified)
inactive: [1] 0.3% | [2] 2% | [3] 6.4%

Fc1cc(F)cc(NC(=S)NCCCN2CCOCC2)c1
inactive: [1] 0.9% | [2] -0.7% | [3] -2.9%

CC(C)c1ccccc1OCCNC(=S)NC(=O)c1cccnc1
inactive: [1] 4.3% | [2] 1.6% | [3] 2.6%

Cc1ccc(-c2nn(-c3cccc(F)c3)cc2CN2CCN(c3ccccn3)CC2)o1
inactive: [1] -0.1% | [2] -0.9% | [3] -6.4%

Cc1nc(NC(CC(C)C)C(=O)O)c2nc(C)oc2n1 (stereo unspecified)
inactive: [1] 1.1% | [2] 1.1% | [3] -5.4%

CC12CC(c3ccccc3O1)C(C(=O)N1CCOCC1)C(=O)N2 (stereo unspecified)
inactive: [1] 2.8% | [2] 0% | [3] -4.8%

CCOc1cc(C=O)ccc1OCCSc1ccc(C)cc1
inactive: [1] 1.3% | [2] 0.4% | [3] -3.6%

COc1ccc2c(c1OC)C(=O)OC2C1c2c(cc3c(c2OC)OCO3)CCN1C (stereo unspecified)
inactive: [1] 0.2% | [2] -0.4% | [3] 0.2%

CCOc1ccc(C(=O)C(C)=O)c(OCC)c1
inactive: [1] 4.3% | [2] 1% | [3] 7.8%

Cc1ccc2c(c1)C(O)(c1c(C)[nH]c3ccccc13)C(=O)N2 (stereo unspecified)
inactive: [1] -4.4% | [2] -1.6% | [3] -10%

CC(C)=CC/C=C1\CCC(C(=O)O)C(C(=O)O)C1 (stereo unspecified)
inactive: [1] -1.1% | [2] -1.6% | [3] -3.4%

C=CCc1ccccc1OCC(O)CNC(C)C (stereo unspecified)
inactive: [1] -1% | [2] 0.4% | [3] -6.5%

COC(=O)c1ccc(OCCCCN2CC(C)OC(C)C2)cc1 (stereo unspecified)
inactive: [1] -4.5% | [2] 0.2% | [3] 4%

COc1ccc(NC(=O)CC2C(=O)N(C)C(=S)N2Cc2ccncc2)cc1 (stereo unspecified)
inactive: [1] -2.7% | [2] -1.6% | [3] -9.6%

O[C@@H](CNC[C@H](O)c1ccccc1)c1ccccc1
inactive: [1] 3.9% | [2] 1.5% | [3] 4.2%

O=C1CCCN1C(=O)CCC(=O)N1CCCC1=O
inactive: [1] -1.4% | [2] 0.3% | [3] -2.8%

C[C@]12CCC(=O)C=C1CC[C@@H]1[C@@H]2[C@@H](O)C[C@@]2(C)[C@H]1CC[C@]2(O)C(=O)CO
inactive: [1] 2.1% | [2] -1.4% | [3] -10.2%

O=C(O)C1CSC(c2ccco2)N1 (stereo unspecified)
inactive: [1] -2.3% | [2] -2.5% | [3] -0.8%

CC(=O)N1N=C(c2cccs2)CC1c1ccc(C)o1 (stereo unspecified)
inactive: [1] -1.2% | [2] -0.8% | [3] 1.7%

O=C(O)c1ccccc1O
inactive: [1] 0.4% | [2] -0.5% | [3] 2.3%

O=C(c1cc2cc(Br)ccc2o1)N1CCCCC1
inactive: [1] 5.3% | [2] -0.6% | [3] 8.5%

COc1ccc(CCn2c(C)nc3c(c(=O)c4ccccc4n3C)c2=O)cc1
inactive: [1] 3.4% | [2] 0.2% | [3] 5.5%

O=C(OCC1OC2OC3(CCCCC3)OC2C2OC3(CCCCC3)OC12)c1ccccc1 (stereo unspecified)
inactive: [1] -3.1% | [2] 2.6% | [3] -2.2%

Cc1ccc2c(ccc(=S)n2C)c1
inactive: [1] 1.7% | [2] 0.8% | [3] 7.4%

CC(C)(C)C(=O)Nc1cccc(OC(F)(F)C(F)Cl)c1 (stereo unspecified)
inactive: [1] 3.3% | [2] 0% | [3] -6%

Cc1csc(CCc2nc(C)cs2)n1
inactive: [1] 1.4% | [2] 0.2% | [3] -2.1%

CCN(CC)CCN1C(=O)C(=O)/C(=C(/O)c2c(C)[nH]c(C(=O)OC)c2C)C1c1cccnc1 (stereo unspecified)
inactive: [1] -1.7% | [2] -0.9% | [3] -4.4%

CC(=O)N1CC23C=CC(CC2CC12CCCCCC2)O3 (stereo unspecified)
inactive: [1] 1.3% | [2] -1.4% | [3] 1.3%

CC(=O)O[C@H]1C(=O)[C@@]2(C)[C@H]([C@H](OC(=O)c3ccccc3)[C@]3(O)C[C@H](OC(=O)[C@H](O)C(NC(=O)c4ccccc4)c4ccccc4)C(C)=C1C3(C)C)[C@]1(OC(C)=O)CO[C@@H]1C[C@@H]2O (stereo partly specified)
inactive: [1] 1.1% | [2] -0.8% | [3] 4.6%

CC(C)CCNC(=O)[C@H](CC(C)C)NC(=O)[C@H]1O[C@@H]1C(=O)O
inactive: [1] -3.8% | [2] 1.5% | [3] -3%

N#C/C(C(N)=O)=c1/ccc2c(c1)N1C3=C(CCCC3)CC3CCCCC31N=2 (stereo unspecified)
inactive: [1] -0.8% | [2] 2.4% | [3] -2.3%

COc1ccc(-c2nc3c(=O)n(C)c(=O)[nH]c3n2CCc2ccccc2)cc1
inactive: [1] 1.2% | [2] 0.2% | [3] -1.2%

C=CCNC(=S)N1CCc2c([nH]c3ccccc23)C1C (stereo unspecified)
inactive: [1] 1.4% | [2] 0.4% | [3] 0.1%

CCOc1ccccc1Oc1coc2cc(OCC(=O)O)ccc2c1=O
inactive: [1] 0% | [2] 1.4% | [3] 0.2%

CC(C)(C)C(=O)NC(=S)NNC(=O)c1ccncc1
inactive: [1] 8.3% | [2] 2.9% | [3] -3.3%

Cc1ccc2nc3c(cc(C(=O)NCC4CCCO4)c(=N)n3CCCOC(C)C)c(=O)n2c1 (stereo unspecified)
inactive: [1] 3.3% | [2] -0.1% | [3] -4%

CCOc1ncnc2c1[nH]c1ccccc12
inactive: [1] 5.6% | [2] 0.5% | [3] -0.4%

O=C(CN1C(=O)/C(=C/c2cccc(Br)c2)SC1=S)Nc1cccnc1
inactive: [1] 1.8% | [2] -0.3% | [3] 4.2%

Nc1c(C(=O)c2ccccc2)oc2ccccc12
inactive: [1] 1.8% | [2] 1% | [3] -7.3%

CN(C)CCOCCOc1ccc(Cl)cc1Br
inactive: [1] 6.4% | [2] 1% | [3] -5.5%

Cc1nc2c(c3c1[nH]c1ccccc13)C(=O)CC(C)(C)C2
inactive: [1] 2.1% | [2] 0.3% | [3] 6%

COc1cc2nc(N3CCN(C(=O)C4CCCO4)CC3)nc(N)c2cc1OC (stereo unspecified)
inactive: [1] 3.3% and 1.5% | [2] 0% | [3] -5.7% and -7.8%

CNCCC=C1c2ccccc2CCc2ccccc21
inactive: [1] -4.9% | [2] 0.2% | [3] -5.8%

CCCCOC(=O)c1ccc(N)cc1
inactive: [1] 3.6% | [2] -1.1% | [3] 2.2%

COC(=O)[C@H]1[C@H]2C[C@@H]3c4[nH]c5cc(OC)ccc5c4CCN3C[C@H]2C[C@@H](OC(=O)c2ccc(N)cc2)[C@@H]1OC
inactive: [1] -4.7% | [2] -2.3% | [3] -32.8%

C1COC(NC(C2CC2)C2CC2)=N1
inactive: [1] 3% | [2] -0.1% | [3] -5%
